# Where “and” joins values, the source holds several entries; their conditions need not be identical. Identical values can stand only once. Records with an inconclusive call do not appear. More than one record can exist for a structure, and the calls need not agree. Values without a mark were called inactive. Calls of active or inactive are those of the source. Unless noted, calls follow the shape of the dose curve; as a rule, active = well fitted curve in the direction sought with a large enough effect; inconclusive = small, poorly fitted or top-dose-only effect, or another doubt; inactive = no such curve, though single readings can be large; an effect the other way counts as inactive or inconclusive. Starred links: 1 amine or outer side, 2 acyl side, 3 side chain; linkers in the order of their positions; H or OH if unused. Positions of bridges follow the written chain, without caps; N, C: chain ends. Non-standard residues stand in square brackets, D forms with d. Residues, ends and D or L forms follow the SMILES beside them. ξ: configuration not given here. *: point of attachment. X11 = NC1=NCCC(C(N[*:1])C(=O)[*:2])N1; ΔAla(3-NHCONH2) = NC(=O)NC=C(N)C(=O)O; ξβ3hOrn = NCCCC(N)CC(=O)*; Dap = NC[CH](N)C(=O)O
# Assays:
# [1] = target: Cellular tumor antigen p53 (Homo sapiens) (UniProt P04637); assay: Primary qHTS for small molecule compounds that upregulate eGFP-tagged delta133p53alpha (in N-terminal) cells. (AID 2060322); conditions: NCI-H358 eGFP-delta133p53alpha fluorescence, 24 h; activation: active compounds read high; also: nearly all actives have a fitted effect of over 75% in size; also: potency is read from the fitted curve at half-maximal effect;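 as to activation: cells pre-induced with doxycycline then dosed without doxycycline; series mostly up to about 56 µM; 0% = DMSO vehicle and 100% = reference activator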
# Cellular tumor antigen p53 (Homo sapiens), sequence (P04637 whole entry, looked up): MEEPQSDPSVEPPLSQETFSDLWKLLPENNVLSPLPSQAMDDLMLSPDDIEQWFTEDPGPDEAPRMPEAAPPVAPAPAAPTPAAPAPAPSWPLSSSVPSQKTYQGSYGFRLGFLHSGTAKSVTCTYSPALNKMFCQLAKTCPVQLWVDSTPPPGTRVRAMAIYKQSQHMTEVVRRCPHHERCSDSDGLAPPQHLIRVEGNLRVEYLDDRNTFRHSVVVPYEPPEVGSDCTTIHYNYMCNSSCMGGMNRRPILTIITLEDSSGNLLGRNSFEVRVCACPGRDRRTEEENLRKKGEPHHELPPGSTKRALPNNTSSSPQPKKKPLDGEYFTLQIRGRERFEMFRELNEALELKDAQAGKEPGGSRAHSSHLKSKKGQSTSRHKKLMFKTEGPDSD
# Summary of the method: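 NCI-H358 cells pre-induced 24 h with 10 ng/ml doxycycline for eGFP-delta133p53alpha, plated dox-free and exposed 24 h at 37C to titrated compounds. Fixed, Hoechst-stained; gated GFP peak intensity by laser scanning cytometry, normalized to DMSO (0%) and 57.5 uM 5-azacytidine (100%).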
# [2] = target: Cellular tumor antigen p53 (Homo sapiens) (UniProt P04637); assay: Primary qHTS for small molecule compounds that upregulate eGFP-tagged delta133p53alpha (in C-terminal) cells. (AID 2060324); also: potency is read from the fitted curve at half-maximal effect
# Summary of the method: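 Readout: filtered GFP peak intensity of gated cells (laser scanning cytometer), normalized plate-wise to intraplate controls, DMSO wells = 0% activity. Cells: NCI-H358 D133p53a-eGFP, dox 100 ng/ml 24 h beforehand, then compound 24 h, 37 °C.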
# [3] = target: Aldehyde dehydrogenase, mitochondrial (Homo sapiens) (UniProt P05091); assay: qHTS for Inhibitors of the Aldehyde Dehydrogenase Family (ALDH2) Validation screens (AID 2061302; active = well fitted inhibition curve with a large enough effect; title and protocol of this record describe different tests;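 also: plate controls were DMSO vehicle for no effect and maximal DPI positive control response for full effect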)
# [4] = target: Retinaldehyde dehydrogenase 3 (Homo sapiens) (UniProt P47895); assay: qHTS for Inhibitors of the Aldehyde Dehydrogenase Family (ALDH1A3) Validation screen (AID 2061312); also: % is scaled to controls: 0 for no effect and ±100 for the full control effect; nearly all actives have a fitted effect of over 45% in size
# [5] = BET inhibitor-based combinations targeting novel dependencies in MECOM-rearranged (r) AML: SET-2 cell line (AID 2202231); conditions: SET-2 AML cells viability, CellTiter-Glo luminescence, 48 h; viability: active compounds read low, concentration not given here; also: nearly all actives have a fitted effect of over 35% in size; also: potency is read from the fitted curve at half-maximal effect;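 as to viability: plate controls were DMSO treated cells for no effect and wells without cells for full effect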
# Summary of the method: (§1)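 AML cell lines seeded at 500 cells/well, treated with 11-point dose curves for 48 h. Viability by CellTiter-Glo luminescence, normalised to DMSO and empty wells; activity expressed as AUC and per-cell-line Z-transformed AUC.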
# [6] = BET inhibitor-based combinations targeting novel dependencies in MECOM-rearranged (r) AML: OCI-AML3 cell line (AID 2202232); conditions: Potency: OCI-AML3 viability; also: nearly all actives have a fitted effect of over 35% in size; also: potency is read from the fitted curve at half-maximal effect
# Summary of the method: as §1
# [7] = BET inhibitor-based combinations targeting novel dependencies in MECOM-rearranged (r) AML: MV-4-11 cell line (AID 2202233); also: nearly all actives have a fitted effect of over 45% in size; also: potency is read from the fitted curve at half-maximal effect
# Summary of the method: (§2)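 Cells at 500/well were exposed for 48 hr to MIPE v5.0 drugs as 11-point dose curves. Viability was read by CellTiter-Glo luminescence and normalized to DMSO and empty-well controls. Activity was expressed as AUC and per-cell-line Z-AUC.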
# [8] = BET inhibitor-based combinations targeting novel dependencies in MECOM-rearranged (r) AML: HNT-34 cell line (AID 2202234); also: nearly all actives have a fitted effect of over 35% in size; also: potency is read from the fitted curve at half-maximal effect
# Summary of the method: as §2
# [9] = BET inhibitor-based combinations targeting novel dependencies in MECOM-rearranged (r) AML: UCSD-AML1 cell line (AID 2202235); also: nearly all actives have a fitted effect of over 40% in size; also: potency is read from the fitted curve at half-maximal effect
# Summary of the method: as §2
# [10] = BET inhibitor-based combinations targeting novel dependencies in MECOM-rearranged (r) AML: AML-191 cell line (AID 2202236; also: nearly all actives have a fitted effect of over 35% in size; also: potency is read from the fitted curve at half-maximal effect)
# Summary of the method: as §1
# [11] = BET inhibitor-based combinations targeting novel dependencies in MECOM-rearranged (r) AML: AML-194 cell line (AID 2202237; also: nearly all actives have a fitted effect of over 40% in size; also: potency is read from the fitted curve at half-maximal effect)
# Summary of the method: as §1
# [12] = target: Aldehyde dehydrogenase, mitochondrial (Homo sapiens) (UniProt P05091); assay: qHTS for Inhibitors of the Aldehyde Dehydrogenase Family (ALDH2) Confirmatory screens (AID 2061303; active = well fitted inhibition curve with a large enough effect; title and protocol of this record describe different tests; also: % is scaled to controls: 0 for no effect and ±100 for the full control effect; nearly all actives have a fitted effect of over 45% in size)
# [13] = qHTS for Inhibitors of the Aldehyde Dehydrogenase Family (ALDH1A2, ALDH1A3, ALDH2, ALDH3A1) (AID 2061307); also: % is scaled to controls: 0 for no effect and ±100 for the full control effect; nearly all actives have a fitted effect of over 50% in size
# [14] = target: Retinaldehyde dehydrogenase 3 (Homo sapiens) (UniProt P47895); assay: qHTS for Inhibitors of the Aldehyde Dehydrogenase Family (ALDH1A3) Confirmatory screens (AID 2061311); also: nearly all actives have a fitted effect of over 60% in size
# [15] = target: Aldehyde dehydrogenase 1A1 (Homo sapiens) (UniProt P00352); assay: qHTS for Inhibitors of the Aldehyde Dehydrogenase Family (ALDH1A1) Confirmatory screens (AID 2061316); also: nearly all actives have a fitted effect of over 65% in size
compound,measurement,setting,value
CC[C@H]1CN2CCc3cc(OC)c(OC)cc3[C@@H]2C[C@@H]1C[C@H]1NCCc2cc(OC)c(OC)cc21,Potency,[1],0.617 µM (active)
same,activation,[1],20.5%
same,Potency,[2],0.151 µM (active)
same,Potency,[3],inactive
same,Potency,[4],inactive
same,Potency,[5],0.372 µM (active)
same,Potency,[6],0.468 µM (active)
same,Potency,[7],0.235 µM (active)
same,Potency,[8],0.332 µM (active)
same,Potency,[9],0.372 µM (active)
same,Potency,[10],0.417 µM (active)
same,Potency,[11],0.372 µM (active)
O=C(O)[C@H]1O[C@H](Oc2cc3oc(-c4ccccc4)cc(=O)c3c(O)c2O)[C@H](O)[C@@H](O)[C@H]1O,activation,[1],28.4%
CNCC[C@H](Oc1cccc2ccccc12)c1cccs1,Potency,[1],17.4 µM (active)
same,activation,[1],8.04%
CCCCCCCC(=O)OCC(O)CO (configuration not stated),activation,[1],-14.2%
Cc1cccc(C)c1NC(=O)c1ccccc1C(=O)O,activation,[1],28.5%
COCc1c(C(C)C)nc(C(C)C)c(/C=C/[C@@H](O)C[C@@H](O)CC(=O)O)c1-c1ccc(F)cc1,activation,[1],27.7%
CC1CC(OC(=O)c2ccccc2O)CC(C)(C)C1 (configuration not stated),activation,[1],-0.565%
Cc1cc(C)cc(OCC2CNC(=O)O2)c1 (configuration not stated),activation,[1],-11.9%
O=C(C=Cc1ccc(/C=C/C(=O)Nc2ccc(C3=NCCN3)cc2)cc1)Nc1ccc(C2=NCCN2)cc1,activation,[1],-8.95%
C[C@@H]1CN(CCCn2c3ccccc3c3ccccc32)C[C@H](C)N1,activation,[1],16.4%
O=C1CCCc2c(O)cccc21,activation,[1],-14.1%
CCCCCCCC/C=C\CCCCCCCCN,activation,[1],-16.7%
CCN(CC)CCOc1ccc(Nc2ncc3cc(-c4c(Cl)cccc4Cl)c(=O)n(C)c3n2)cc1,Potency,[1],5.44 µM (active)
same,activation,[1],-1.41%
same,Potency,[2],26.9 µM (active)
same,Potency,[3],inactive
same,Potency,[12],inactive
same,Potency,[13],inactive
same,Potency,[14],inactive
same,Potency,[15],inactive
same,Potency,[5],3.72 µM (active)
same,Potency,[6],2.63 µM (active)
same,Potency,[7],0.59 µM (active)
same,Potency,[8],0.0295 µM (active)
same,Potency,[9],2.95 µM (active)
same,Potency,[10],2.35 µM (active)
same,Potency,[11],2.95 µM (active)
Cc1c(Nc2ncccc2C(=O)O)cccc1C(F)(F)F,activation,[1],-5.08%
NCCCC(N)CC(=O)NCC1NC(=O)C(CO)NC(=O)C(N)CNC(=O)C(C2CCN=C(N)N2)NC(=O)C(=CNC(N)=O)NC1=O (stereo not drawn) (H-[Dap]S[Dap](ξβ3hOrn)[ΔAla(3-NHCONH2)][X11]; lactam 1-C; configuration not given here),activation,[1],-4.18%
O=C(c1cc(O)c(O)c(O)c1)c1ccc(O)c(O)c1O,activation,[1],23.2%
O=C(c1ccccc1)c1ccccc1,activation,[1],16.4%
C=CCCCCCCCCC(=O)O,activation,[1],-20.9%
COc1ccc(-n2nc(CCC(=O)N(C)O)cc2-c2ccc(Cl)cc2)cc1,activation,[1],-8.47%
CC(C)=CCCC(C)=CCCC(C)=CCCC(C)=CCCC(C)=CCCC(C)=CCCC(C)=CCCC(C)=CCCC(C)=CCO,activation,[1],8.65%
O=C(N[C@H](CO)[C@H](O)c1ccc([N+](=O)[O-])cc1)C(Cl)Cl,activation,[1],15.3% and -2.04%
COc1cc(/C=C/C(N)=O)cc(OC)c1OC,activation,[1],-18.6%
OC(CCN1CCCC1)(c1ccccc1)C1CCCCC1 (configuration not stated),activation,[1],20.1%
O=C(c1cccc(Br)c1)N1CCC(N2CCCC2)CC1,activation,[1],-15.6%
NC1CCN(c2cccc(Cl)n2)CC1,activation,[1],-10.7%
O=S(=O)(O)c1ccc(O)cc1,activation,[1],5.08%
Nc1ccccc1NC(=O)CCCCCCC(=O)Nc1ccccc1,activation,[1],-13.4%
CCOC(=O)N1CCC(n2c(=O)[nH]c3cc(Cl)ccc32)CC1,activation,[1],-16.4%
NC(=O)NO,Potency,[1],30.6 µM (active)
same,activation,[1],-16.4% and -32.9%
same,Potency,[2],inactive
same,Potency,[3],inactive
same,Potency,[4],inactive
same,viability,[5],114%
same,Potency,[6],inactive
same,Potency,[7],inactive
same,Potency,[8],inactive
same,Potency,[9],inactive
same,Potency,[10],inactive
same,Potency,[11],inactive
O=C1Nc2ccc(I)cc2C1=Cc1cc(Br)c(O)c(Br)c1,Potency,[1],24.3 µM (active)
O[C@@H]1CO[C@H]2[C@@H]1OC[C@@H]2O,activation,[1],-14.2%
CCN(CC)c1ccc(C(=C2C=CC(=[N+](CC)CC)C=C2)c2cc(S(=O)(=O)O)ccc2S(=O)(=O)[O-])cc1,activation,[1],-8.47%
O=C(CCCCCCSc1ccc2ccccc2c1)NO,activation,[1],0%
CCCCCCCCCCOc1cc2c(=O)c(C(=O)OCC)c[nH]c2cc1OCC,activation,[1],-12.6%
CC(=O)NS(=O)(=O)c1ccc(N)cc1,activation,[1],-1.67%

# Reference: PubChem BioAssay (NCATS)
